One may read the inhibition as the drop in the measured response relative to a control, in per cent.

The record followed here is ChEMBL document CHEMBL3433997, “St. Jude Leishmania screening dataset” (2016).

Type in all cases: functional
For assay [1], the target named is Solute carrier family 2, facilitated glucose transporter member 1 (Homo sapiens) (UniProt P11166). Kind of assay: ST_JUDE_LEISH: Cytotoxicity at 2uM final concentration against transgenic Leishmania Mexicana promastigotes LmGLUT1 that are glucose transport deficient and complemented with the human glucose transporter GLUT1. Activity is measured by DNA content using SYBR green in vitro.

Assay [2] deals with Hexose transporter 1 (Plasmodium falciparum) (UniProt O97467). As to the kind of experiment: ST_JUDE_LEISH: Cytotoxicity at 2uM final concentration against transgenic Leishmania Mexicana promastigotes LmPfHT that are glucose transport deficient and complemented with the Plasmodium falciparum hexose transporter. Activity is measured by DNA content using SYBR green in vitro.
The target in assay [3] is Glucose transporter (Leishmania mexicana) (UniProt O61059). Kind of assay: ST_JUDE_LEISH: Cytotoxicity at 2uM final concentration against transgenic Leishmania Mexicana promastigotes LmGT2 that are glucose transport deficient and complemented with the L. Mexicana glucose transporter 2. Activity is measured by DNA content using SYBR green in vitro.

Chain of Solute carrier family 2, facilitated glucose transporter member 1 (Homo sapiens) (P11166 whole entry): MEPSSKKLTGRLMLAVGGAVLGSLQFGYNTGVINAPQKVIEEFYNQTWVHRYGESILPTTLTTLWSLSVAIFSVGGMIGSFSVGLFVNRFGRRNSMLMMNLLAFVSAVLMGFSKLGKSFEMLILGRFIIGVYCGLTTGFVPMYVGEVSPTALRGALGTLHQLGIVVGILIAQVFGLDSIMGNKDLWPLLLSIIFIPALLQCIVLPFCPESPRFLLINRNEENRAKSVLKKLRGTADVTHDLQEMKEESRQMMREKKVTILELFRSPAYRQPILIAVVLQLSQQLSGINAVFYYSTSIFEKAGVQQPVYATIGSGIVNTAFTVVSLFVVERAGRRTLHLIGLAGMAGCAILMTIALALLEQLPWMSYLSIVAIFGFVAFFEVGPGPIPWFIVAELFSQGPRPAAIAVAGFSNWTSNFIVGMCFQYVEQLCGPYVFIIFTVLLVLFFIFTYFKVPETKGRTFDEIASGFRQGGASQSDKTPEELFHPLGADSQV

On to `CCc1c(CCNCC/C=C/CCNCCc2ccc(OC)c(OC)c2CC)ccc(OC)c1OC`, for which the inhibition was 0.84% in assay [1], 1.33% in assay [2] and -1.26% in assay [3].

As to `O=C(Nc1cccnc1)c1cc(-c2cccnc2)nc2ccc(Cl)cc12`, the inhibition in assay [1] came out at 6.95%; in assay [2], 2.76%; in assay [3], 1.98%.

For the compound `CS(=O)(=O)c1cccc(-c2cnc3[nH]cc(-c4ccc(CCC(=O)O)cc4)c3c2)c1`, the inhibition in assay [1] is 0.77%; in assay [2] it was 1.38%; in assay [3] it was 0.31%.

Take `Cc1c(F)cc(C(=O)NC2CC2)cc1-c1ccc2c(cnn2S(=O)(=O)c2cccs2)c1`: the inhibition in assay [1] stood at 2.62%; in assay [2], 5.11%; in assay [3] it was 0.02%.

On to `CCOc1cc(O)c(-c2nc(N)ncc2-c2ccc3c(c2)OCCO3)cc1CC`, for which the results for the inhibition in assay [1], in assay [2] and in assay [3] were 9.25%, 11% and 4.66%, respectively.

Consider `Cn1cc(-c2ccnc3[nH]c(-c4cccc(CNC5CCC(O)CC5)c4)cc23)cn1` (stereo unspecified), for which the values for the inhibition in assay [1], in assay [2] and in assay [3] were 0.39%, 1.89% and 3.37%, respectively.

For the compound `CCCCCCCCCN(CCC)C(=O)[C@@H]1OC(C(=O)OC(c2ccccc2)c2ccccc2)=C[C@H](NC(=O)OC(C)(C)C)[C@H]1NC(C)=O`, the values for the inhibition in assay [1], in assay [2] and in assay [3] were 2.98%, 2.98% and 1.47%, respectively.

Regarding `Cc1[nH]c(C)c(-c2cccc(-c3ccc(OC(F)(F)F)cc3)c2)c(=O)c1Br`, the figures for the inhibition in assay [1], in assay [2] and in assay [3] were 1.89%, 4.46% and -1.64%, respectively.

As to `Cc1cccc2nc(-c3ccc(-c4ccc(CN5CCCC(N)C5)cc4)cc3)[nH]c12` (stereo unspecified), the inhibition came out at 8.17% in assay [1], 11% in assay [2] and 2.6% in assay [3].

Turning to `Cc1cc(F)ccc1C1CCN(CCCCNC(=O)c2ccc(NC(=O)c3ccc(Cl)cc3)cc2)CC1`, the values for the inhibition in assay [1], in assay [2] and in assay [3] were 1.66%, 0.36% and 0.87%, respectively.

Consider `O=C(NCc1ccc(F)cc1)Nc1ccc(-c2cccc(-c3nc4cc(C(F)(F)F)ccc4[nH]3)c2)cc1`, for which the inhibition in assay [1] is 3.93%; in assay [2], 2.38%; in assay [3] it was -0.05%.

On to `CN(C)CCC1CCCc2ccc(NC(=O)Nc3ccc(-c4ccncc4)c4ccccc34)cc21` (stereo unspecified), for which the inhibition in assay [1] is 4.29%; in assay [2], 1.03%; in assay [3], -0.88%.

On to `CC1(C)[C@H]2CC[C@@H](CNc3nc(NCCc4c[nH]cn4)nc(Nc4ccc(Oc5ccccc5)cc4)n3)[C@@H]1C2`, for which the inhibition was 1.23% in assay [1], -1.54% in assay [2] and -1.61% in assay [3].

Consider `Cc1cccc2nc(-c3ccc(-c4cccc(NC(=O)c5cnccc5C(F)(F)F)c4)cc3)[nH]c12`, for which the results for the inhibition in assay [1], in assay [2] and in assay [3] were 11.2%, 10.4% and 8.19%, respectively.

For `COc1ccc(CNCCCCCCNCCc2ccc(Cl)cc2)cc1OC`, the figures for the inhibition in assay [1], in assay [2] and in assay [3] were 1.25%, 1.81% and 3.24%, respectively.

`CC1CCCN(S(=O)(=O)c2cc(Br)cc3c2N(C(=O)C2CC2)CC3)C1` (stereo unspecified): the figures for the inhibition in assay [1], in assay [2] and in assay [3] were 2.64%, 2.33% and 1.02%, respectively.

`Fc1cc(Cl)ccc1Nc1ccnc2cc(-c3ccc(CN4CCCCC4)o3)ccc12`: the values for the inhibition in assay [1], in assay [2] and in assay [3] were 2.55%, 1.59% and 0.77%, respectively.

With `O=C(Nc1ccccc1-c1ccccc1)C1CCCN1C(=O)Nc1ccc(Cl)cc1` (stereo unspecified), the inhibition in assay [1] was -0.38%; in assay [2], -0.89%; in assay [3] it was -2.33%.

`COc1ccc(CC(=O)Nc2ccc(-c3cccc(-c4nc5cccc(C)c5[nH]4)c3)cc2)cc1O`: the inhibition was found to be 3.89% in assay [1], 5.29% in assay [2] and 5.34% in assay [3].

`Cc1nc(Nc2ccc(F)cc2)nc(N2CCc3ccccc3[C@@H]2C)c1C`: the inhibition is 3.94% in assay [1], 5.21% in assay [2] and 1.46% in assay [3].

Turning to `COc1ccc(C(=O)NCc2ccc(N)nc2C)cc1Nc1ncc(-c2cccc(N(C)C)c2)cn1`, the inhibition was 0.19% in assay [1], -1.36% in assay [2] and 1.76% in assay [3].

Take `COc1ccc2[nH]c(C)cc(=NN=Cc3ccccc3F)c2c1`: the inhibition in assay [1] was -0.29%; in assay [2] it was 2.87%; in assay [3], -2.38%.

As to `CN1CCN(CCCN(Cc2ccc(-c3cccc(CNCc4ccc5c(c4)OCO5)c3)cc2)C(=O)CCC2CCCC2)CC1`, the inhibition is 2.35% in assay [1], 2.56% in assay [2] and -0.03% in assay [3].

Turning to `COc1ccc(CNC2CCN(C)CC2)cc1-c1ccc(S(=O)(=O)NCc2ccccc2)cc1`, the inhibition in assay [1] amounted to 3.88%; in assay [2], 4.24%; in assay [3], 5.02%.

As for `CCN(CC)CCOc1ccc(C(O)(C#CC(O)(c2ccccc2)c2ccc(OCCN(CC)CC)cc2)c2ccccc2)cc1` (stereo unspecified), the inhibition in assay [1] was -1.1%; in assay [2], -2.58%; in assay [3] it was 1.94%.

As for `COc1ccc2nccc([C@@H](O)CN3CCC(NCc4cc5oc(=O)[nH]c5cc4F)CC3)c2c1`, the inhibition in assay [1] is 0.09%; in assay [2] it was 0.65%; in assay [3] it was 2.44%.

For `O=S(=O)(NCCN1CCCC1)c1ccc(-c2cccc(CNCc3ccccc3)c2)s1`, the inhibition in assay [1] is -2.31%; in assay [2], -2.12%; in assay [3] it was -2.89%.

Consider `COc1cc2nc(Nc3ccc4c(ccn4Cc4ccccc4)c3)nc(Nc3ccc4c(ccn4Cc4ccccc4)c3)c2cc1OC`, for which the inhibition stood at 1.55% in assay [1], 1.97% in assay [2] and 3.43% in assay [3].

As to `Nc1nccc2ccc(OC3CCCCC3)cc12`, the inhibition in assay [1] is 0.26%; in assay [2], 1.26%; in assay [3] it was 1.91%.

On to `CC(C)(C)OC(=O)NCC(=O)N(Cc1ccccc1)Cc1ccccc1`, for which the values for the inhibition in assay [1], in assay [2] and in assay [3] were 4.96%, 4.38% and 3.73%, respectively.

As for `N=c1c2c(n(Cc3cccc(Cl)c3)c3c1CCC3)CCCC2`, the inhibition in assay [1] worked out at 40.7%; in assay [2], 49.2%; in assay [3], 20.4%.

`CC(C)(C)c1ccc(CNC(=O)/C=C/c2ccc(-c3nc4cc(C(C)(C)C)ccc4[nH]3)cc2)cc1`: the inhibition in assay [1] is 2.35%; in assay [2] it was 3.4%; in assay [3], 4.02%.

Turning to `O=[N+]([O-])c1cccc(-c2nc(-c3ccc(Br)cc3)[nH]c2-c2ccc(Br)cc2)c1`, the values for the inhibition in assay [1], in assay [2] and in assay [3] were 2.77%, 4.88% and 1.57%, respectively.

With `Cc1cc(N/N=C/c2cccc([N+](=O)[O-])c2)c2cc(F)ccc2n1`, the inhibition in assay [1] was found to be 2.55%; in assay [2], 1.82%; in assay [3], 0.14%.

Consider `CN(C)C(S)=NN=Cc1cccc(O)c1O`, for which the inhibition in assay [1] was 6.64%; in assay [2] it was 6.87%; in assay [3] it was 4.78%.

On to `CCOc1cc(C)c(C2CCN(CCCCNC(=O)c3ccc(NC(=O)c4ccc(Cl)cc4)cc3)CC2)cc1C`, for which the values for the inhibition in assay [1], in assay [2] and in assay [3] were -0.49%, -0.72% and -0.67%, respectively.

Take `NC1CCN(CCNCc2cccc(-c3ccc(-c4nc5cc(C(F)(F)F)ccc5[nH]4)cc3)c2)C1` (stereo unspecified): the inhibition in assay [1] was 2.65%; in assay [2], 1.4%; in assay [3] it was 2.67%.

For `CC(C)CNCc1cccc(-c2cccc(CNc3ccc4ncccc4c3)c2)c1`, the inhibition in assay [1] is 2.92%; in assay [2] it was 1.32%; in assay [3], 2.08%.

On to `COc1ccc2nccc(N3CCC(NCc4ccc5c(n4)NC(=O)CS5)CC3)c2n1`, for which the values for the inhibition in assay [1], in assay [2] and in assay [3] were 0.15%, -0.14% and 2.01%, respectively.

For `CN(C)C(=O)CN1CCN(c2ncnc(N3CCc4c([nH]c5ccccc45)[C@@H]3c3ccc4c(c3)CCO4)n2)CC1`, the figures for the inhibition in assay [1], in assay [2] and in assay [3] were 4.28%, 1.61% and -0.47%, respectively.

Take `O=C(Nc1ccc(-c2oc(C(=O)NCCc3cccc(Cl)c3)cc2-c2ccncc2)cc1)Nc1cccc(Cl)c1`: the inhibition worked out at 0.9% in assay [1], 1.65% in assay [2] and 2.92% in assay [3].

As for `COc1ccc2nccc([C@@H](O)CN3CCC(NC(=O)c4cc5cccnc5[nH]4)CC3)c2c1`, the inhibition in assay [1] was 5.47%; in assay [2], 3.5%; in assay [3], -0.32%.

`CCN(CCCN1CCCCC1)c1cc(C)nc(Nc2ccc3c(c2)CCC3)n1`: the inhibition was -1.26% in assay [1], 1.07% in assay [2] and 0.58% in assay [3].

Turning to `CN1CCN(CC(=O)Nc2ccc(-c3ccc(-c4nc5ccccc5[nH]4)cc3)cc2)CC1`, the inhibition in assay [1] is 8.17%; in assay [2], 6.39%; in assay [3], 9.57%.

Turning to `O=C(c1ccc(-c2cnc3[nH]cc(-c4ccc(C(=O)N5CCOCC5)cc4)c3c2)cc1)N1CCOCC1`, the inhibition in assay [1] was -0.49%; in assay [2], -1.48%; in assay [3] it was -1.88%.

Consider `COc1ccc2ncc(F)c(CCN3CCC(NCc4ccc5c(c4)CCO5)CC3)c2n1`, for which the inhibition in assay [1] stood at 16.7%; in assay [2], 21.4%; in assay [3], 20.6%.

`Nc1ncc(-c2cccc(F)c2)cc1-c1nc2cc(F)ccc2[nH]1`: the inhibition in assay [1] is 4.17%; in assay [2], 11.1%; in assay [3], 6.56%.
